Reference: PubChem BioAssay (NCI)
Several values for one entry are separate records, joined by “and”; a condition that tells them apart may be missing. Equal entries are not always repeated. Compounds without any hit were thinned out: in the full panel of roughly 83,000, 20% have a hit.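 Results are percent growth after 48 hours of single-concentration exposure. 100 means growth as in untreated cells, lower positive values show inhibition; negative values down to -100 show cell death.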 A number with no mark means an inactive call. Activity calls are given as the source filed them.

tested on: SNB-19 CNS; experiment: NCI-60 one-dose screen, 48 h (100 = growth as untreated, 0 = no growth, -100 = all killed); details: 10 µM unless noted
Procedure: Growth inhibition of the SNB-19 human tumor cell line is measured as a screen for anti-cancer activity. Cells are grown in 96 well plates and exposed to the test compound for 48 hours. Compounds are tested at a single concentration, which is 10^-5 M for most compounds. The reported endpoint is percent growth (GI% or GIPRCNT), where numbers from 0 - 100% represent growth inhibition, and numbers from -100% - 0 represent cell death. For example, a value of 40 represents 60% growth inhibition. A value of 0 means no net growth occurred over the course of the experiment. A value of -40 indicates 40% of cells at the beginning of the experiment died by the end of the experiment. A value of -100 means all cells are dead at the end of the experiment.
NCI-60 Human Tumor Cell Lines Screen was performed using the standard one-dose NCI protocol, which is described in more detail at https://dtp.cancer.gov/discovery_development/nci-60/default.htm.
Compounds with GIPRCNT values below 10 were considered active. Activity score was based on GIPRCNT using the following formula: […]
Score is 0 for GIPRCNT values of 100 or above, 50 for GIPRCNT values of 0, and 100 for GIPRCNT values of -100.

| Compound | growth |
| --- | --- |
| Oc1ccccc1C=NCCN=Cc1ccccc1O.[Fe] | 87.1% |
| C[N+]1(CC#CC[N+]2(C)CCCC2)CCCC1 | 104% |
| CC[C@H](C)[C@H](NC(=O)C12CC(NC)(C1)C2)C(=O)N(C)[C@H](C[C@@H](OC(C)=O)c1nc(C(=O)N[C@@H](Cc2ccccc2)C[C@H](C)C(=O)OC)cs1)C(C)C | 33.5% |
| CCCCOCCOP(=O)(OCCOCCCC)OCCOCCCC | 98% |
| CC1=C([Te]c2ccccc2)C(=O)c2ccccc2C1=O | 2.43% (active) |
| O=C(NC(Cl)=C(Cl)Cl)P(=O)(c1ccccc1)c1ccccc1 | 96.1% |
| CC1(C)N(Nc2ccccc2)C(=O)C2CCCN21 (stereo not given) | 95.4% |
| CCOP(=O)(NC)OCC | 102% |
| N[C@@H](CCC(=O)CCl)C(=O)O | 93.4% [20 µM] |
| C=CC[PH+](c1ccccc1)c1ccccc1.C=CC[PH+](c1ccccc1)c1ccccc1.[Pt+2].[S-]c1nc2ccccc2[nH]1.[S-]c1nc2ccccc2[nH]1 | 5.65% (active) |
| CC1(C)CN=C(NN=C(/C=C/c2ccc(C(F)(F)F)cc2)/C=C/c2ccc(C(F)(F)F)cc2)NC1 | 37.9% |
| Cn1cc(C(=O)C[n+]2ccccc2)c2ccccc21 | 105% |
| C[C@]12CCc3sc(Nc4ccc(F)cc4F)nc3C1=CC[C@@H]1[C@@H]2CC[C@]2(C)C(=O)CC[C@@H]12 | 74.1% |
| O=C(O)c1cc([N+](=O)[O-])cc([N+](=O)[O-])c1 | 105% |
| Cc1ccc(NC2=N[C@]34CC(=O)CC[C@]3(C)[C@H]3CC[C@]5(C)C(=O)CC[C@H]5[C@@H]3C[C@@H]4S2)c(C)c1 | 44% |
| Cc1cc(C(C)(C)C)ccc1O | 111% |
| CCC1(CCSC#N)C(=O)NC(=O)NC1=O | 101% |
| COc1ccc(N(CC(=O)NCCC[Te]c2ccccc2)C(=O)c2ccccc2)cc1 | 36.2% |
| Nc1c(Cl)c(Cl)nc(C(=O)O)c1Cl | 95.1% |
| CC1=C2[C@H]3OC(=O)[C@@H](C)[C@@H]3CC[C@@]2(C)C=CC1=O | 110% |

| Compound | growth |
| --- | --- |
| CC12CCC3C4CCC(=O)C=C4CCC3C1CC1CC(=O)OC12 (stereo not given) | 94.6% |
| Cc1ccc(P(=O)(O)O)cc1 | 97.9% |
| Nc1cccnc1 | 109% |
| CC[C@H](C)[C@H]1O[C@]2(C=C[C@@H]1C)C[C@@H]1C[C@@H](C/C=C(\C)[C@@H](O[C@H]3C[C@H](OC)[C@@H](O[C@H]4C[C@H](OC)[C@@H](NC)[C@H](C)O4)[C@H](C)O3)[C@@H](C)/C=C/C=C3\CO[C@@H]4[C@H](O)C(C)=C[C@@H](C(=O)O1)[C@]34O)O2 | 13.7% |
| Cn1cc(-c2csc(-c3cn(CCCCN4CCOCC4)c4ccc(F)cc34)n2)c2cccnc21 | 88.2% |
| CN1CCc2cc3c(cc2C1O)OCO3 (stereo not given) | 123% and 100% |
| C[C@@H]1C/C=C\C(=O)O[C@H](/C=C/C#C/C=C/C(C)(C)[C@@H](O)c2cccc(O)c2Br)[C@@H](C)/C=C/[C@H](C)C[C@H](OC(N)=O)C1 | 53.6% |
| Cc1ccc(N2CCN(CCC#N)CC2)cc1 | 87.9% |
| O=[N+]([O-])c1ccc(P(=O)(O)O)cc1 | 108% |
| C#Cc1cccc(Nc2nc(Cl)nc3cc(NC(=O)CF)ccc23)c1 | 89% |
| CN1[C@@H](CC(=O)c2ccccc2)CCC[C@H]1CC(=O)c1ccccc1 | 98.4% |
| CCN1C(=O)NC(=O)C(C)(N2C(=O)c3c(F)c(F)c(F)c(F)c3C2=O)C1=O (stereo not given) | 49.3% |
| CCN1C(=O)CC(=O)N(CC)C1=S | 101% |
| C[C@]12CC[C@@H](OC(=O)N(CCCl)N=O)C[C@@H]1CC[C@@H]1[C@@H]2CC[C@]2(C)C(=O)CC[C@@H]12 | 37.5% |
| O=c1[nH]c(=O)n(Cl)c(=O)n1Cl | 106% and 98.2% |
| C[C@]12CC[C@H]3[C@@H](CC=C4c5nc(-c6ccc(Br)cc6)sc5CC[C@@]43C)[C@@H]1CC[C@@H]2O | 84.4% |
| O=[N+]([O-])c1ccc2scc3c4ccccc4nc-3c2c1 | 46.7% |
| O=S(=O)(F)c1cccc(Cl)c1C[P+](c1ccccc1)(c1ccccc1)c1ccccc1 | 100% |
| Nc1ccc2c(c1)Cc1cc(N)ccc1-2 | 103% |
| Cc1ccc(S(=O)(=O)n2cc([C@@]3(O)C[C@H](CSC#N)OC3=O)c3ccccc32)cc1 | 97.5% |
